Here are results for 13 compounds from PubChem BioAssay (EPA / NIEHS).

A short description of assay [1]: BSK_SAg_PBMCCytotoxicity: PBMC Cytotoxicity Assessment in the BioMAP Diversity Plus: SAg Assay (AID 2283093).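 Also: PBMC viability measured as Alamar Blue reduction fluorescence at 546/580 nm; fitted both ways against DMSO so a hit may be loss or gain of signal.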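 As to AC50: PBMC superantigen activated with SEB plus TSST-1 one hour after compound addition.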 The conditions noted are these: primary human HUVEC with PBMC. A digest of the protocol:
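Alamar Blue reduction (6 h, 546/580 nm) reports PBMC cytotoxicity after 90 h superantigen activation (SEB, TSST-1; 20 ng/mL final each) with 1 h compound pre-treatment. Gain or loss of signal fitted versus DMSO.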

Read-out in assay [2]: Interleukin-8 (IL8), CXCL8 (gene 3576)
In words: BSK_SAg_IL8: BioMAP Diversity Plus: SAg Assay for Interleukin-8 (IL8) Biomarker Activity (AID 2283094). The conditions noted are these: primary human HUVEC with PBMC; actives raise or lower the signal. A digest of the protocol:
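HUVEC/PBMC co-culture, 24 h post-dose; IL-8 by ELISA. Gain or loss of signal fitted bidirectionally vs DMSO baseline.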

A short description of assay [3]: BSK_SAg_SRB: Viability Assessment in the BioMAP Diversity Plus: SAg Assay (AID 2283096).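 Also: cells read one day after compound addition; hits may be either gain or loss of signal compared with DMSO.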 The conditions noted are these: primary human HUVEC with PBMC. A digest of the protocol:
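This overt-cytotoxicity endpoint quantifies protein in human endothelial/PBMC co-cultures at 24 h using SRB absorbance (560 nm) after trichloroacetic acid fixation. Values reflect signal change from the DMSO negative control, fitted bidirectionally.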

Assay [4] has as its target human CYP1A2, CYP1A2 (gene 1544) (UniProt P05177). In words: NVS_ADME_hCYP1A2: NovaScreen (NVS) CYP450-related Enzyme Activity (ADME) Assay for human CYP1A2 (AID 2283102; active = hit-call score of the fitted dose curve at least 0.9, where 1 is the maximum;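 as to AC50: potency for inhibition since loss of fluorescence marks reduced CYP1A2 activity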). The procedure, abridged:
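Fluorescence-intensity enzyme activity read-out, taken 0.5 h post-dosing, using insect-cell-derived recombinant CYP1A2 and specific fluorescent substrate. Acetonitrile served as negative control/baseline. Single-concentration duplicate screen at 10 uM, then concentration-response follow-up.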

Assay [5] concerns the target human CYP2C8, CYP2C8 (gene 1558) (UniProt P10632). In words: NVS_ADME_hCYP2C8: NovaScreen (NVS) CYP450-related Enzyme Activity (ADME) Assay for human CYP2C8 (AID 2283104). A digest of the protocol:
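Fluorescence readout of substrate turnover by recombinant CYP2C8 after 0.5 h, baseline acetonitrile. Single-concentration duplicate screen at 10 uM preceded singleton concentration series (max 20 uM) for compounds passing the inhibition threshold.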

In assay [6] the target is human CYP19A1, CYP19A1 (gene 1588) (UniProt P11511). In words: NVS_ADME_hCYP19A1: NovaScreen (NVS) CYP450-related Enzyme Activity (ADME) Assay for human CYP19A1 (AID 2283098; active = hit-call score of the fitted dose curve at least 0.9, where 1 is the maximum;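 as to AC50: potency for inhibitors seen as loss of fluorescent enzyme signal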). The procedure, abridged: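 Compounds were first screened at 10 uM in duplicate against purified enzyme, with a fluorogenic substrate and fluorescence intensity detection after 0.5 h. Inhibition appears as reduced signal against acetonitrile control.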

In assay [7] the target is human CYP2C9, CYP2C9 (gene 1559) (UniProt P11712). In words: NVS_ADME_hCYP2C9: NovaScreen (NVS) CYP450-related Enzyme Activity (ADME) Assay for human CYP2C9 (AID 2283108; active = hit-call score of the fitted dose curve at least 0.9, where 1 is the maximum). A digest of the protocol: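 Cell-free assay of recombinant human CYP2C9 produced in Sf9 cells, with enzyme activity read by fluorescence intensity 0.75 h after compound addition. Loss of signal versus an acetonitrile negative control indicates inhibition. Primary screen used 10 uM in duplicate; actives were retested in concentration series.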

Assay [8] addresses human CYP2D6, CYP2D6 (gene 1565) (UniProt P10635). Briefly: NVS_ADME_hCYP2D6: NovaScreen (NVS) CYP450-related Enzyme Activity (ADME) Assay for human CYP2D6 (AID 2283107; active = hit-call score of the fitted dose curve at least 0.9, where 1 is the maximum). A digest of the protocol: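 Fluorescence intensity read 1 h post-dosing; insect-cell-expressed recombinant protein with fluorogenic substrate, no cells. Activity is scored as signal loss relative to acetonitrile baseline, first at a single 10 uM concentration in duplicate, then as concentration series for confirmed actives.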

The target of assay [9] is human CYP2A6, CYP2A6 (gene 1548) (UniProt P11509). Briefly: NVS_ADME_hCYP2A6: NovaScreen (NVS) CYP450-related Enzyme Activity (ADME) Assay for human CYP2A6 (AID 2283099; active = hit-call score of the fitted dose curve at least 0.9, where 1 is the maximum). A digest of the protocol:
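Insect-cell-expressed human CYP2A6 enzyme activity measured by fluorescence intensity 0.5 hour post-dosing. Compounds screened at 10 uM in duplicate, then hits tested singly in concentration series (max 20 uM); acetonitrile baseline.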

Assay [10] concerns the target human CYP1A1, CYP1A1 (gene 1543) (UniProt P04798). Briefly: NVS_ADME_hCYP1A1: NovaScreen (NVS) CYP450-related Enzyme Activity (ADME) Assay for human CYP1A1 (AID 2283100; active = hit-call score of the fitted dose curve at least 0.9, where 1 is the maximum). A digest of the protocol:
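Read-out: fluorescence intensity from enzymatic turnover of substrate by recombinant CYP1A1, loss of signal indicating inhibition. Incubation 1 h post-dose. Primary single-point 10 uM in duplicate; actives rerun singly with top concentration 20 uM.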

The target in assay [11] is human CYP2B6, CYP2B6 (gene 1555) (UniProt P20813). In words: NVS_ADME_hCYP2B6: NovaScreen (NVS) CYP450-related Enzyme Activity (ADME) Assay for human CYP2B6 (AID 2283101; active = hit-call score of the fitted dose curve at least 0.9, where 1 is the maximum). The procedure, abridged:
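Fluorescence-based enzyme activity of recombinant human CYP2B6, measured 1 h post-dose against acetonitrile vehicle baseline. Screened at a single concentration of 10 uM in duplicate before concentration-response follow-up.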

The target of assay [12] is Cytochrome P450 2C18 (Homo sapiens) (UniProt P33260). In words: NVS_ADME_hCYP2C18: NovaScreen (NVS) CYP450-related Enzyme Activity (ADME) Assay for human CYP2C18 (AID 2283103). The procedure, abridged:
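Enzyme activity measured by fluorescence 0.5 h after compound addition, using recombinant CYP2C18 and a specific substrate. Actives from duplicate 10 uM screening were retested in concentration series (top 20 uM); acetonitrile served as negative baseline.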

In assay [13] the target is human CYP2J2, CYP2J2 (gene 1573) (UniProt P51589). In words: NVS_ADME_hCYP2J2: NovaScreen (NVS) CYP450-related Enzyme Activity (ADME) Assay for human CYP2J2 (AID 2283106; active = hit-call score of the fitted dose curve at least 0.9, where 1 is the maximum). The procedure, abridged: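 Chemicals were first tested at 10 uM in duplicate, and hits meeting criteria such as 30% inhibition were run in singleton concentration series with a 20 uM top concentration. Enzyme activity of recombinant CYP2J2 was measured by fluorescence after 1 h, relative to acetonitrile.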

Assay [14] addresses rat CYP2A2, Cyp2a2 (gene 24895) (UniProt P15149). In words: NVS_ADME_rCYP2A2: NovaScreen (NVS) CYP450-related Enzyme Activity (ADME) Assay for rat CYP2A2 (AID 2283116; active = hit-call score of the fitted dose curve at least 0.9, where 1 is the maximum). A digest of the protocol:
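Compounds first tested in duplicate at 10 uM, then in singleton concentration series up to 20 uM when over threshold. Activity of the recombinant enzyme read by fluorescence at 0.2 h, normalised to acetonitrile vehicle.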

For assay [15], the target named is rat CYP2A1, Cyp2a1 (gene 24894) (UniProt P11711). In words: NVS_ADME_rCYP2A1: NovaScreen (NVS) CYP450-related Enzyme Activity (ADME) Assay for rat CYP2A1 (AID 2283114). The procedure, abridged: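 Cell-free fluorescence enzyme-activity read on recombinant rat CYP2A1, taken 0.75 h post-dosing. Compounds were screened in duplicate at 10 uM, then hits tested in concentration series (max 20 uM); inhibition scored relative to acetonitrile baseline.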

For assay [16], the target named is rat CYP1A2, Cyp1a2 (gene 24297) (UniProt P04799). In words: NVS_ADME_rCYP1A2: NovaScreen (NVS) CYP450-related Enzyme Activity (ADME) Assay for rat CYP1A2 (AID 2283115; active = hit-call score of the fitted dose curve at least 0.9, where 1 is the maximum). The procedure, abridged:
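Primary testing ran in duplicate at 10 uM, with actives re-tested across concentration series. Fluorescence intensity from substrate turnover by recombinant protein, measured 1 hour post-dosing, with signal loss scored against acetonitrile vehicle.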

Each structure is given as a SMILES string. Values joined by “and” are separate entries in the source; they are usually repeats but may differ in a detail not shown here. Identical values can stand only once. Results filed as inconclusive are left out. Active and inactive are the calls of the source. The calls were made as follows, unless noted: active = hit-call score of the fitted dose curve at least 0.9, where 1 is the maximum; inactive = score below 0.9.

Sequence of human CYP2B6, CYP2B6 (gene 1555) (P20813 whole entry, looked up): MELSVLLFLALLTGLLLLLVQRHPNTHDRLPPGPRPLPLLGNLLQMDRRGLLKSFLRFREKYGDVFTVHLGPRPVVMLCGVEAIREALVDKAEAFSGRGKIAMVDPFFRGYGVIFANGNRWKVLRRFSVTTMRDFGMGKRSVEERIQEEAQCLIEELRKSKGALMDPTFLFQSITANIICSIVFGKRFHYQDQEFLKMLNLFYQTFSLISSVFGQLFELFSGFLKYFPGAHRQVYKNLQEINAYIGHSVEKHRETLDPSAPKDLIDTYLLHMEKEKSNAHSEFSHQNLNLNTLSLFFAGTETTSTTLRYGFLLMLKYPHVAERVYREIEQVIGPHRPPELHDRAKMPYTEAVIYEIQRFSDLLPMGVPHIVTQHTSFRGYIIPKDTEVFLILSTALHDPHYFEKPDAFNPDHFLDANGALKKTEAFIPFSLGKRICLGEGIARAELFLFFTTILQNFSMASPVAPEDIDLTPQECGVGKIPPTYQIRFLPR
Sequence of human CYP2J2, CYP2J2 (gene 1573) (P51589 whole entry, looked up): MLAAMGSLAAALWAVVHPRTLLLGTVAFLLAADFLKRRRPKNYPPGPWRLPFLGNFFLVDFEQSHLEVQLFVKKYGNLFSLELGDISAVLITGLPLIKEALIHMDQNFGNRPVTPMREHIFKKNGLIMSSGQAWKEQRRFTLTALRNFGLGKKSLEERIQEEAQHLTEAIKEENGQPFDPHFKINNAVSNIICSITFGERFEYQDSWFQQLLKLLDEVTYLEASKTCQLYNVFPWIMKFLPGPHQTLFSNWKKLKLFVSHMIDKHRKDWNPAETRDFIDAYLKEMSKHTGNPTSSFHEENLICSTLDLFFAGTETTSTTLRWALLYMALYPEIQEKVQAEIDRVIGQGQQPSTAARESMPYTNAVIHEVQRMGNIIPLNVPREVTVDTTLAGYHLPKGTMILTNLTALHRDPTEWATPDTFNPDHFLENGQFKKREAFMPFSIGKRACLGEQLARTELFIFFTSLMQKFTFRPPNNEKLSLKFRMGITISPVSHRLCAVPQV
Sequence of human CYP1A2, CYP1A2 (gene 1544) (P05177 whole entry, looked up): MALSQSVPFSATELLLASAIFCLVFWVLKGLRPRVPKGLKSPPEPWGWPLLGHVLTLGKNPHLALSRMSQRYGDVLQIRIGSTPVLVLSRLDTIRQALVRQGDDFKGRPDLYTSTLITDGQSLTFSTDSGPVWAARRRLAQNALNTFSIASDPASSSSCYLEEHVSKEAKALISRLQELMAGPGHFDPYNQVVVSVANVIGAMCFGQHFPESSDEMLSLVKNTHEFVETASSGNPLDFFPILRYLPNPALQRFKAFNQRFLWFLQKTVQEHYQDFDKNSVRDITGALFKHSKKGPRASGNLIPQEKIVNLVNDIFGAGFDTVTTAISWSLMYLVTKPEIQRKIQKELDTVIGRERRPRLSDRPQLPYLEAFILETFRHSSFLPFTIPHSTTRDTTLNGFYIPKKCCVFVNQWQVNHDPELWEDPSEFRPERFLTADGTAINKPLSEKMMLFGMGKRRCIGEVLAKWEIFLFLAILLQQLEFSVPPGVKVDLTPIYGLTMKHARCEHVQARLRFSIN
Sequence of Cytochrome P450 2C18 (Homo sapiens) (P33260 whole entry, looked up): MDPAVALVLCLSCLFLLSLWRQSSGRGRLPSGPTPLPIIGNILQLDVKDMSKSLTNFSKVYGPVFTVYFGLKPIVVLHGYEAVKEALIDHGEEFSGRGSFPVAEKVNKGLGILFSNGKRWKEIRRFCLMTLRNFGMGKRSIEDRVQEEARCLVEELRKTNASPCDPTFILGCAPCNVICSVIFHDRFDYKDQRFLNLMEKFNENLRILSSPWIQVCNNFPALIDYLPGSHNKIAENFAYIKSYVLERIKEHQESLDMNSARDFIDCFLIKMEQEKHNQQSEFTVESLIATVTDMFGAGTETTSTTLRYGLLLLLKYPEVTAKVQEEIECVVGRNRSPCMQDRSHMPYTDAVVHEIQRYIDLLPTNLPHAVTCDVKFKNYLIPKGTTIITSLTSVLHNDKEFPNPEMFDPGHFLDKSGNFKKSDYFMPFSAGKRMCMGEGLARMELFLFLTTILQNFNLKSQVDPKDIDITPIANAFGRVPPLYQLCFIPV
Sequence of human CYP19A1, CYP19A1 (gene 1588) (P11511 whole entry, looked up): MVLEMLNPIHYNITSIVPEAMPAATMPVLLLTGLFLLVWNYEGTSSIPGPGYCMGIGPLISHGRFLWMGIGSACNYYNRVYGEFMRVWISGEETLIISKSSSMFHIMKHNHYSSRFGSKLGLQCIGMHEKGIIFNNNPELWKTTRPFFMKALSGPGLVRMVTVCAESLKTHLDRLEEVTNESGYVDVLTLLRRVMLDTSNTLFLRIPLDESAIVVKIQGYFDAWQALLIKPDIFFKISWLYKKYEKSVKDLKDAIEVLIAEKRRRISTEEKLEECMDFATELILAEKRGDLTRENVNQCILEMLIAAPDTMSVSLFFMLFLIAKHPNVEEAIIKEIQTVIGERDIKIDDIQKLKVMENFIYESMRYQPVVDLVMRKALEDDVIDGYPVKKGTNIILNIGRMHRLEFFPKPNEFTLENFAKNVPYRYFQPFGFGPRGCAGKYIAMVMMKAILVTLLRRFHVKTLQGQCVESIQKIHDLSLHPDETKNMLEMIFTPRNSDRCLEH
Sequence of rat CYP2A2, Cyp2a2 (gene 24895) (P15149 whole entry, looked up): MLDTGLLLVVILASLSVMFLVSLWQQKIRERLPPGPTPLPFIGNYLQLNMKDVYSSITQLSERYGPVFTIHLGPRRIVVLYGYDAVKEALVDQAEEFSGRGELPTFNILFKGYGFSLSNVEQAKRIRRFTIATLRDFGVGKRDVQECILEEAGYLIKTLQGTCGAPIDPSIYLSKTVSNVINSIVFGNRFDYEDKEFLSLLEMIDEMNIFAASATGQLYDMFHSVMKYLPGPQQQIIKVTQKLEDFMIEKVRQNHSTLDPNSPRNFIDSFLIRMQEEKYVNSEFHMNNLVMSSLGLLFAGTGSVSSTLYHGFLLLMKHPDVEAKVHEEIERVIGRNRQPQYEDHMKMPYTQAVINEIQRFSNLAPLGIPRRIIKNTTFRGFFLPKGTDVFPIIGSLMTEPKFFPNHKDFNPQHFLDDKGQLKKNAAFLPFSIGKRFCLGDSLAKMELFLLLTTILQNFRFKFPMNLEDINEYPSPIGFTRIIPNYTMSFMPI
Sequence of human CYP2A6, CYP2A6 (gene 1548) (P11509 whole entry, looked up): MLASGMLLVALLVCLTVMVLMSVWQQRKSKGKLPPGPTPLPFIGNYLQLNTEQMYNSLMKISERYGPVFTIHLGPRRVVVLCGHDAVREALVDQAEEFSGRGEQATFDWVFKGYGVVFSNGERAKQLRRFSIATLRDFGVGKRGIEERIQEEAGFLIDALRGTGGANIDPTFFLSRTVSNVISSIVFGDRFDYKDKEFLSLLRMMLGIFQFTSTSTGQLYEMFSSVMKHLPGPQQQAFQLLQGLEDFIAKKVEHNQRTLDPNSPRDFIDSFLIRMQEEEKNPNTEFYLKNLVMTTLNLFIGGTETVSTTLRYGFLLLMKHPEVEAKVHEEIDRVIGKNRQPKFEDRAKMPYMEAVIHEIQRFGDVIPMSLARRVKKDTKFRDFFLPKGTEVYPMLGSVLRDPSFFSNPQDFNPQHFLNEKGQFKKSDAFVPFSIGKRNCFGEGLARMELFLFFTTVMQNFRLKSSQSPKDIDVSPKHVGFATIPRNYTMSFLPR
Sequence of human CYP2D6, CYP2D6 (gene 1565) (P10635 whole entry, looked up): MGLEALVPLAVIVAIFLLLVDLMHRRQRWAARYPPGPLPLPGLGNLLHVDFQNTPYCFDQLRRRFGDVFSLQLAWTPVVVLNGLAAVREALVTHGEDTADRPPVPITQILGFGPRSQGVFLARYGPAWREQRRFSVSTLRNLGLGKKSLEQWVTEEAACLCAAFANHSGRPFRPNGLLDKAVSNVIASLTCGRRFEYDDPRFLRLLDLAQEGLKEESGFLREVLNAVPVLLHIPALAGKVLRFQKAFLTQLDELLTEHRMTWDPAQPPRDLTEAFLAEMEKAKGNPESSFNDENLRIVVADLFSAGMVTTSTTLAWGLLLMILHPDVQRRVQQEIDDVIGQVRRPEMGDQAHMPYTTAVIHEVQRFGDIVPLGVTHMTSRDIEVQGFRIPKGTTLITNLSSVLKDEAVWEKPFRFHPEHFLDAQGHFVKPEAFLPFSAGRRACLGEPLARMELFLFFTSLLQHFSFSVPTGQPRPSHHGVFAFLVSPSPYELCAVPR
Sequence of human CYP2C9, CYP2C9 (gene 1559) (P11712 whole entry, looked up): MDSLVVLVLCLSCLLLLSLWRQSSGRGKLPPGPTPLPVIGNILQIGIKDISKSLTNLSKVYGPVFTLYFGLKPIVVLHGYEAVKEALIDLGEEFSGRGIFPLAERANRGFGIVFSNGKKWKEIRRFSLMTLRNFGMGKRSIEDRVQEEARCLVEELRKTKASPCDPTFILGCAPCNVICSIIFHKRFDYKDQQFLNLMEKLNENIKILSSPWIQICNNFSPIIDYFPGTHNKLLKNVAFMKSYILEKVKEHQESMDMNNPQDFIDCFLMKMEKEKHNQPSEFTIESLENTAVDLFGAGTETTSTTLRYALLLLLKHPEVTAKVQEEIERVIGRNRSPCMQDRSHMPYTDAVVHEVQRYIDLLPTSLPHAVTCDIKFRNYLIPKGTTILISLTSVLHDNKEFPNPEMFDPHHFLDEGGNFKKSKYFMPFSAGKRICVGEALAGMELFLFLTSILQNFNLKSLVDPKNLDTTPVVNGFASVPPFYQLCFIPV
Sequence of human CYP2C8, CYP2C8 (gene 1558) (P10632 whole entry, looked up): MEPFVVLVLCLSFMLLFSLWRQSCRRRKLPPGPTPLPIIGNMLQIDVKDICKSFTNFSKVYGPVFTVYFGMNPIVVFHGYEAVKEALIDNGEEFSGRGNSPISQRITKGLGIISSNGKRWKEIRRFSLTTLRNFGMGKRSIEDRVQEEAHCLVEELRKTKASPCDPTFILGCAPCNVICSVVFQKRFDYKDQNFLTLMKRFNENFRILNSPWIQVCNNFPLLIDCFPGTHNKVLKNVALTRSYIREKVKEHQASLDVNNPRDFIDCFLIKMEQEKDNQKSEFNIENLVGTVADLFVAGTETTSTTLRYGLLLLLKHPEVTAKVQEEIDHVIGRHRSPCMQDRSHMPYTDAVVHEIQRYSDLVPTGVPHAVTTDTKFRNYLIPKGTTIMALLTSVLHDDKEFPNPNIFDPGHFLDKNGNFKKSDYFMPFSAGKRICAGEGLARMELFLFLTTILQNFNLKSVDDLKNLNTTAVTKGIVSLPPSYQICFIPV

`Oc1cc(Cl)ccc1Oc1ccc(Cl)cc1Cl`: the AC50 (as a rule, the concentration at which the activity in the assay is half-maximal) in assay [1] was 13.8 µM (active) [middle of 4 runs]; in assay [2] it was 12.8 µM (active) [middle of 4 runs]; in assay [3], 15.3 µM (active) and 22.3 µM (active) and 14.9 µM (active); in assay [4], 9.33 µM (active); in assay [5] it was 4.51 µM (active).

With `CC1(C)C(C=C(Cl)Cl)C1C(=O)OC(C#N)c1ccc(F)c(Oc2ccccc2)c1` (stereo unspecified), the result in [1], in assay [2] and in [6] was inactive. For the same compound, the AC50 was 14.2 µM (active) in [3] and 10 µM (active) in assay [7].

On to `OCCOc1ccccc1`, for which the result in assay [1], in [2] and in [3] was inactive.

`COC(=O)c1ccccc1S(=O)(=O)NC(=O)Nc1nc(C)nc(OC)n1`: the AC50 in assay [1] is 15.5 µM (active). For the same compound, the outcome in assay [2], in [3] and in assay [8] was inactive.

`O=C(O)COc1ccc(Cl)cc1Cl`: the outcome in assay [1], in assay [2] and in assay [3] was inactive.

For `COc1nn(CSP(=S)(OC)OC)c(=O)s1`, the outcome in [1], in [2] and in assay [3] was inactive. Moreover, the AC50 in assay [6] was 1.23 µM (active); in assay [9], 6.42 µM (active); in assay [10], 5.47 µM (active); in assay [11], 0.35 µM (active); in assay [4] it was 3.25 µM (active); in assay [12], 3.67 µM (active). The concentration at half-maximal activity (AC50) was 2.06 µM (active) in assay [13], 3.83 µM (active) in assay [8], 2.88 µM (active) in [7] and 4.97 µM (active) in assay [14].

As to `C#CCN1C(=O)COc2cc(F)c(N3C(=O)C4=C(CCCC4)C3=O)cc21`, the result in [1], in [2], in assay [3] and in [4] was inactive. Further, the AC50 in [11] was 4.2 µM (active); in assay [13], 2.5 µM (active).

Consider `O=C(Nc1ccccc1)Nc1cnns1`, for which the result in [1], in [2], in [3], in assay [13] and in [16] was inactive. Besides, the AC50 in assay [9] was 5.8 µM (active); in [4] it was 3.55 µM (active); in assay [15] it was 6.13 µM (active).

For `O=C(NC(=O)c1c(F)cccc1F)Nc1ccc(OC(F)(F)C(F)OC(F)(F)F)c(Cl)c1` (stereo unspecified), the AC50 in [1] is 8.44 µM (active). Also, the outcome in assay [2], in [3] and in [5] was inactive.

`CCS(=O)(=O)c1cccnc1S(=O)(=O)NC(=O)Nc1nc(OC)cc(OC)n1`: the result in assay [1], in [2] and in assay [3] was inactive.

For the compound `CNC(=O)/C=C(\C)OP(=O)(OC)OC`, the outcome in assay [1], in assay [2] and in assay [3] was inactive.

Consider `CCOC1Oc2ccc(OS(C)(=O)=O)cc2C1(C)C` (stereo unspecified), for which the AC50 was 25.9 µM (active) in assay [1]; 10.1 µM (active) in assay [2]; 5.43 µM (active) in [11]; 5.65 µM (active) in [12]; 6.21 µM (active) in assay [14]. Also, the result in assay [3] was inactive.

In the case of `Cc1[nH]c(=O)n(C(C)(C)C)c(=O)c1Cl`, the half-maximal activity concentration (AC50) in assay [1] is 9.4 µM (active); in assay [2] it was 9.86 µM (active). For the same compound, in assay [3], the outcome was inactive.
